# According to ChEMBL document CHEMBL1157539, “Thousands of chemical starting points for antimalarial lead identification” (Nature, 2010):
# System: Plasmodium falciparum
# Assay: GSK_TCMDC: Inhibition of Plasmodium falciparum 3D7 in whole red blood cells, using parasite LDH activity as an index of growth. Test compounds present at 2uM
# Assay type: functional
row,SMILES,Inhibition [%]
1,CC(C)NCc1ccc(-c2cccc(NC(=O)c3ccc(F)cc3)c2)cc1.O=C(O)C(F)(F)F,91
2,COCC(=O)N(Cc1ccccc1-c1cccc(CNCc2ccc3c(c2)OCO3)c1)C1CCN(Cc2ccccc2)CC1.O=C(O)C(F)(F)F,94
3,O=C(/C=C/c1ccccc1)N1CCOC(CCN2CCC(c3ccccc3)CC2)(c2ccc(Cl)c(Cl)c2)C1 (centres undefined),89
4,CNC(=O)c1cnc(Nc2ccc3[nH]c(=O)[nH]c3c2)nc1Nc1cccc(OC(C)C)c1.O=C(O)C(F)(F)F,89
5,NC(=O)c1sc(-n2cnc3ccccc32)cc1OCc1ccccc1[N+](=O)[O-],99
6,O=C(/C=C/c1ccc(Cl)c(Cl)c1)NCCCCCN1CCCN(C(=S)Nc2ccc(Cl)c(Cl)c2)CC1,96
7,O=C(/C=C/c1ccc(Cl)cc1)NCCCCCN1CCN(C(=O)Nc2ccc(Cl)c(C(F)(F)F)c2)CC1,94
8,Cl.O=c1cc(NCCCNCc2cc3c(Cl)cc(Cl)cc3[nH]2)[nH]c2ccccc12,100
9,CCN(CCN(C)C)Cc1ccc(-c2ccc(NS(=O)(=O)c3cccc(Cl)c3)cc2)cc1.O=C(O)C(F)(F)F,97
10,Cc1cccc2nc(-c3ccc(-c4cccc(NC(=O)C(C)CN5CCN(C)CC5)c4)cc3)[nH]c12 (centres undefined),98
11,COc1ccc2nccc([C@@H](O)CN3CCC(NCc4ccc5nc[nH]c(=O)c5c4)CC3)c2c1.O=C(O)C(=O)O,99
12,N#Cc1ccc(-c2ccc(C(=O)NC3CCN(CCN4CCC(c5cn(CCOC6CCCCO6)c6ccccc56)CC4)CC3)cc2)cc1 (centres undefined),99
13,COc1ccccc1C1CCN(C2CCC(NC(=O)c3cc(-c4ccc(Cl)cc4)cs3)CC2)CC1 (centres undefined),100
14,Cc1ccc2[nH]c(C)cc(=NN=Cc3cccc(F)c3)c2c1,99
15,O=C(Nc1ccc(N2CCN(Cc3c[nH]c4cc(F)ccc34)CC2)cc1)c1ccccc1-c1ccc(C(F)(F)F)cc1,85
16,CCCCCN1CCC(NS(=O)(=O)c2ccc(C(=O)Nc3cccc(C(F)(F)F)c3)cc2)C1.O=C(O)C(F)(F)F (centres undefined),94
17,O=C(Nc1ccc(C(=O)Oc2ccc3ccccc3c2)cc1)N[C@@H](Cc1ccc(O)cc1)C(=O)NC1CCN(Cc2ccc(O)cc2)C1.O=C(O)C(F)(F)F (some centres undefined),86

row,SMILES,Inhibition [%]
1,O=C(NCCCCCN1CCC(c2c[nH]c3ccccc23)CC1)c1ccc(Cl)c(Cl)c1,85
2,O=C(/C=C/c1ccc(Cl)cc1)NCCCCCN1CCCN(C(=O)Nc2ccc(F)c(Cl)c2)CC1,94
3,COc1ccc(CN2CCC(CNCCc3ccccc3Oc3ccccc3)CC2)cc1.O=C(O)C(F)(F)F,85
4,COc1ccc2[nH]ccc(=NN=Cc3ccc(Cl)cc3)c2c1,100
5,O=C(Cn1c(SCc2cccc(F)c2F)cc(=O)c2ccccc21)N(CCn1ccnc1)Cc1ccc(-c2ccc(C(F)(F)F)cc2)cc1,100
6,CC(C)(CNC(=O)[C@@H]1CCCN(CCOc2ccc(Cl)cc2)C1)c1nc(-c2ccc(Cl)c(O)c2)c(-c2ccncc2)[nH]1.Cl,92
7,COc1ccc2nccc(NCC3(O)CCC(NCc4cc5c(cn4)OCCO5)CC3)c2n1.Cl (centres undefined),99
8,Cc1cc2ncn(-c3ccnc(N4CCN(CCCN5CCCC5)CC4)n3)c2cc1C.O=C(O)C(F)(F)F,100
9,COc1ccc2ncc(C)c(CCN3CCC(NCc4ccc5c(n4)NC(=O)CS5)CC3)c2c1.Cl,100
10,C=C[C@H]1CN(CCCCCCC)CC[C@H]1CC(=O)Nc1cnnc2ccc(OC)cc12.O=C(O)C(=O)O,100
11,Cn1cccc1C(=O)C(=O)Nc1cccc(-c2ccc(-c3nc4cc(C(F)(F)F)ccc4[nH]3)cc2)c1,94
12,O=C(O)C[C@H](NC(=O)[C@@H]1CCCN1C(=O)c1cccc(-c2ccc(Cl)c(Cl)c2)c1)C(=O)O,84
13,O=C(c1ccc([N+](=O)[O-])o1)N1CCN(c2ccccc2)CC1,94
14,Cc1ccc(C(C)C)c(Oc2ccc3nc(N)nc(N)c3c2)c1,96
15,Clc1ccc2c(NCc3ccccc3)ccnc2c1,100
16,CC(Nc1ccc2c(c1)OCCO2)C(=O)Nc1cc(C(F)(F)F)ccc1N1CCOCC1 (centres undefined),98
17,C=CCOC(=O)N1CCC(CNCc2ccc(-c3ccc(-c4nc5ccccc5[nH]4)s3)cc2)C1.O=C(O)C(F)(F)F (centres undefined),100
